Hits are enriched below; roughly 4.7% of the tested compounds scored in any of these assays.
ADAM10 inh: human ADAM10 inhibitors, primary screen, biochemical, QFRET, HTS. recombinant ADAM10, EDANS/DABCYL FRET peptide cleavage, 3 h. AID 720582, 2013. Disintegrin and metalloproteinase domain-containing protein 10 (Homo sapiens), O14672. inhibition, % at 7 µM. 370,000 tested, 0.62% active;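 active means inhibition above a per-campaign cutoff equal to the mean of compounds falling between control-based bounds plus 3 SD, cut at about 20% in these data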
Target sequence (O14672 214-748 limits assumed): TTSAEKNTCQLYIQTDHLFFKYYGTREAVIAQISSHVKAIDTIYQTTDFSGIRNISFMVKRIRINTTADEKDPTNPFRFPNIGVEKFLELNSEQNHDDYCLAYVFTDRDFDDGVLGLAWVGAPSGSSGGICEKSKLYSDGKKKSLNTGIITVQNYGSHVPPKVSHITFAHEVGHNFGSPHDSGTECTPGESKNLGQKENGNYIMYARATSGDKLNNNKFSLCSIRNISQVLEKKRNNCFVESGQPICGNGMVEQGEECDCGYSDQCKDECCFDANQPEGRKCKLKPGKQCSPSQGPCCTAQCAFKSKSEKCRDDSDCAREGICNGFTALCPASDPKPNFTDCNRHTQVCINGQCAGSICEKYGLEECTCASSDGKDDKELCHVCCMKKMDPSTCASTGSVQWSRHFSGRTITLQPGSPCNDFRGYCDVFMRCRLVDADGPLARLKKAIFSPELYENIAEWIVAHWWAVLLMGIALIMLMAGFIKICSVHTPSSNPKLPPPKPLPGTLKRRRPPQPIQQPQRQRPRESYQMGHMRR
KLK7 zymogen act: proKLK7 zymogen activators, primary screen, biochemical, fluorescence intensity. Kallikrein-7 (Homo sapiens), P49862. purified proKLK7, EDANS-DABCYL substrate fluorescence; 100% is mature enzyme control, 0% vehicle. activation, % at 7 µM. 370,000 tested, 0.9% active. AID 652039, 2013;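 active means activation above the mean of all tested compounds plus 3 SD, computed per campaign excluding outliers beyond control limits, cut at about 13% in these data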
ADAM17 inh: ADAM17 inhibitors, primary screen, biochemical, QFRET. Disintegrin and metalloproteinase domain-containing protein 17 (Homo sapiens), P78536. recombinant ADAM17, EDANS/DABCYL FRET peptide cleavage. inhibition, % at 6.95 µM. 370,000 tested, 0.83% active. AID 720648, 2013;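 active means inhibition above the mean of compounds lying between control limits plus 3 SD, set per campaign, cut at about 8.5% in these data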
rCAG RNA binder: binders of r(CAG) RNA repeats, primary screen, biochemical, fluorescence. inhibition, % at 3 µM. r(CAG) RNA repeat, TO-PRO-1 dye displacement fluorescence. 370,000 tested, 1.3% active;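 active means inhibition above the plate cutoff, the mean of all test compounds on that plate plus 3 SD, cut at about 35% in these data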;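 further: higher means more dye released from RNA so lower well fluorescence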
MPTP inh: mitochondrial permeability transition pore inhibitors, primary screen, biochemical, isolated mouse mitochondria, absorbance; Ca2+ swelling absorbance, 30 min; inhibition, % at 10 µM; 360,000 tested, 1.4% active; AID 602449, 2012;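 active means inhibition of 50% or more, scaled per plate between neutral and stimulator controls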
Pemphigus Ab inh: inhibitors of pemphigus antibody binding to DSG3, primary screen, biochemical, bead-based, flow cytometry, scFv-GFP; 310,000 tested, 0.48% active; AID 588358, 2011; DSG3-coupled beads, scFv-anti-DSG3-GFP binding; stronger effect = lower value; Desmoglein-3 (Homo sapiens), P32926; binding (percent of control), % at 10 µM;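 active means binding more than 3 SD below its plate's average and above zero; inconclusive means below that plate limit but binding exactly zero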;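 further: hits lower antibody fragment binding to DSG3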
MPTP counter: fluorescence retest of MPTP screen hits in isolated mitochondria, single concentration; AID 624504, 2012; 5,000 tested, 78% active; membrane potential, Rhodamine 123 fluorescence; shares compounds with MPTP inh; inhibition, % at 10 µM; in the data active means inhibition above about 22%
MPTP swell DR: mitochondrial permeability transition pore inhibitors, dose response, biochemical, absorbance, uHTS hits | shares compounds with MPTP inh | isolated mitochondria swelling | IC50, µM | 780 tested, 58% active | AID 651561, 2012; in the data active means IC50 below about 20 µM
MPTP cs DR: fluorescent counter-screen in isolated mitochondria, dose response, counter-screen for MPTP inhibitor project, biochemical, fluorescence, uHTS hits; shares compounds with MPTP inh; isolated mitochondria counterscreen, fluorescence read-out; IC50, µM; 780 tested, 49% active; in the data active means IC50 below about 80 µM
Each line names hits and unclear results; the compound was inactive in the other large screens (follow-up assays come after a bar, where shown).

O=C(CCN1CCN(c2ccccc2F)CC1)c1ccc(Br)cc1	MPTP inh 112.5 (no result: ADAM10 inh, KLK7 zymogen act, ADAM17 inh, rCAG RNA binder) | MPTP counter inactive | MPTP swell DR inactive | MPTP cs DR 52.8
COc1ccc(OC)c(NC(=O)Nc2ccc(Cl)cc2)c1	MPTP inh 91 (no result: ADAM10 inh, KLK7 zymogen act, ADAM17 inh, rCAG RNA binder) | MPTP counter 69
O=C(N[C@H](C(=O)N1CCC[C@H]1C(=O)NC1CCCC1)C1CCCCC1)c1cccs1	none (no result: MPTP inh, Pemphigus Ab inh)
NC(=O)c1ccccc1OCc1cccc2ccccc12	none
CCOc1ccc(/C=C2\SC(=S)N(C)C2=O)cc1OC	none
CC1(c2nnnn2Cc2ccccc2)CCC(=O)N1Cc1ccco1 (centres undefined)	none (no result: Pemphigus Ab inh)
CC1=NN(C(N)=S)C(=O)C1N=Nc1ccccc1Cl (centres undefined)	none
CN1CCCC(CN2c3ccccc3Sc3ccccc32)C1 (centres undefined)	MPTP inh 82 | MPTP counter inactive
COc1ccc(Oc2cccc3c2S(=O)(=O)N(C2CC2)C[C@@H](COCc2ccccc2)O3)cc1	none (no result: MPTP inh, Pemphigus Ab inh)
Cc1sc(NC(=S)NC(=O)c2ccccc2)c(C#N)c1C	MPTP inh 70 (no result: Pemphigus Ab inh) | MPTP counter 84
O=C(CSc1nc2ccc([N+](=O)[O-])cc2[nH]1)c1ccc2ccccc2c1	rCAG RNA binder 37.0, MPTP inh 99.1 | MPTP counter 68.2
C#CCNC(=O)C[C@@H]1C[C@@]2(C(=O)OCC)CCCC=C2N(Cc2cccc3ccccc23)C1=O	none (no result: Pemphigus Ab inh)
CC1CCN(c2nc(/C=C/c3ccccc3)nc3ccccc23)CC1	none
CC(=O)Nc1cccc(NC(=S)Nc2ccc(F)c(Cl)c2)c1	MPTP inh 95 | MPTP counter 87
CCCOc1ccc(Cn2cnc3ccccc32)cc1	MPTP inh 89 | MPTP counter 77
CCCCOc1ccc(Br)cc1CSC(=N)N	MPTP inh 82.8 | MPTP counter 108.0
Cc1cc(C)c2nc(N(CCCN(C)C)C(=O)c3ccc(S(=O)(=O)N4CCCCCC4)cc3)sc2c1	MPTP inh 83.3 | MPTP counter inactive | MPTP swell DR 6.37 | MPTP cs DR inactive
O=C(NC(=O)c1ccccc1O)c1ccc(C(F)(F)F)cc1	none
Cc1ccc(S(=O)(=O)N2CCOCC2)cc1NC(=O)Nc1ccc([N+](=O)[O-])cc1	MPTP inh 100 | MPTP counter 99
Cc1cc(Nc2cc(F)c(F)c(F)c2)cc(=O)n1-c1cc(F)c(F)c(F)c1	none (no result: MPTP inh, Pemphigus Ab inh)
CCOC(=O)c1c(/N=C/c2cc(C)ccc2O)sc2c1CCN(C)C2	MPTP inh 85 | MPTP counter inactive | MPTP swell DR inactive | MPTP cs DR 76
Cc1nnsc1C(=O)NC(=O)Nc1ccc(F)c(Cl)c1	MPTP inh 59 | MPTP counter 76
CCOC(=O)[C@]12CCCCC/C=C\1N(Cc1ccc(OC)cc1)C(=O)[C@H]2CC(=O)N1CCCCC1	none (no result: MPTP inh, Pemphigus Ab inh)
CCCOc1ccc(C(C(=O)OCCN(CC)CC)c2ccccc2)cc1 (centres undefined)	MPTP inh 82 | MPTP counter inactive | MPTP swell DR inactive | MPTP cs DR 73
CCOc1ccccc1NC(=O)NNC(=O)CCn1nc(C)c([N+](=O)[O-])c1C	none (no result: MPTP inh, Pemphigus Ab inh)
Cc1nn(-c2ccccc2)c2nc(C(Cl)(Cl)Cl)[nH]c(=O)c12	MPTP inh 68 | MPTP counter 57
S=C(NCCC(c1ccccc1)c1ccccc1)Nc1ccc(Cl)cc1	MPTP inh 93.2 | MPTP counter 75.1
O=C(c1cc(C2CC2)nc2ccc(Br)cc12)N1N=C(C(F)F)CC1(O)C(F)F (centres undefined)	MPTP inh 75.3 | MPTP counter 84.2
CCc1noc2cc(-c3ccccc3)n(C)c(=O)c12	none (no result: MPTP inh, Pemphigus Ab inh)
COc1cc(/C=C2/C(=O)NN(c3ccc(F)cc3)C2=O)cc(Cl)c1O	none
COc1ccc(N2CCN(S(=O)(=O)c3ccc4c(c3)CCCC4)CC2)c([N+](=O)[O-])c1	MPTP inh 79 | MPTP counter 79
O=C(NC(C(=O)N1CCCC1C(=O)NC1CCCC1)c1ccccc1)c1cccs1 (centres undefined)	none (no result: MPTP inh, Pemphigus Ab inh)
NC1=NC[C@@H](Cc2ccc(O)cc2)N1CCCCC1CCCCC1	MPTP inh 60 | MPTP counter inactive | MPTP swell DR 9.6 | MPTP cs DR 24
CCOc1cccc(CNc2ccc(O)cc2)c1OCc1ccc(Cl)cc1Cl	none (no result: Pemphigus Ab inh)
CC(C)(C)c1ccc(-c2csc(N3CCC(C(N)=O)CC3)n2)cc1	none (no result: KLK7 zymogen act, rCAG RNA binder, MPTP inh, Pemphigus Ab inh)
COc1cc([N+](=O)[O-])ccc1NC(=S)Nc1cc(C(=O)OC(C)C)cc(C(=O)OC(C)C)c1	MPTP inh 91.5 | MPTP counter 83.7
CC(Oc1ccc(Br)cc1Cl)C(=O)Nc1ccncc1 (centres undefined)	MPTP inh 77.1 | MPTP counter 80.4
COc1cccc(C(C)(O)c2nc(-c3cc(F)cc(F)c3)cs2)c1 (centres undefined)	none (no result: Pemphigus Ab inh)
O=C(N/N=C/c1ccccn1)c1sc2ccccc2c1Cl	none
CCN(CC)C(=O)CC[C@@H]1CC[C@]2(CCCN(Cc3ccccn3)C2)O1	none (no result: MPTP inh, Pemphigus Ab inh)
Cc1nc(N[C@@H](Cc2c[nH]c3ccccc23)C(=O)O)c2oc3ccccc3c2n1	none (no result: MPTP inh, Pemphigus Ab inh)
CCN(C(=O)c1ccncc1)c1c(N)n(Cc2ccccc2)c(=O)[nH]c1=O	none
CN(C)CCCN(C(=O)c1ccc(S(=O)(=O)N(C)C2CCCCC2)cc1)c1nc2ccc(F)cc2s1	none
O=C(c1ccco1)N1CCN(C(=O)c2cnn(-c3ccc(F)cc3)c2-n2cccc2)CC1	none
NC(=O)NOCc1ccc(Cl)cc1Cl	none
